# Shown are actives, neighbours in structure and some others; about 12% of the full set was active somewhere.
# G9a block – G9a (human) methyltransferase inhibition; Q96KQ7; G9a H3K9 monomethylation, AlphaScreen, 2 h; Potency, µM (series often up to 102 µM), for the others: top-dose activity, negative = inhibition, most hits filed as inhibitors; 350,000 tested, 8.8% active; AID 504332; note: % is set by controls: 0 for no effect and ±100 for the full control effect; nearly all actives have a fitted effect of over 75% in size
# Target sequence (Q96KQ7 913-1193 limits assumed): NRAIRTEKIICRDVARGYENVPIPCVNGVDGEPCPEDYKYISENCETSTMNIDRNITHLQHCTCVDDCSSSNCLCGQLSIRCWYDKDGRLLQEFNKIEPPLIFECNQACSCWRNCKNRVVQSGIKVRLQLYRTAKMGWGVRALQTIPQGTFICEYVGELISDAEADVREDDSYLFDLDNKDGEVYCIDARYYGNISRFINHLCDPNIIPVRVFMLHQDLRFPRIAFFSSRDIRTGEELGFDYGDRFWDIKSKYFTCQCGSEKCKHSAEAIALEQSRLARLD
#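 Enzyme 20 nM + cpd, 15 min RT; add b-H3K9 pep 500 nM / SAM 20 uM; 2 h RT; anti-H3K9me1 Ab 0.5 ug/mL + SA donor / anti-rabbit acceptor beads 20 ug/mL each, 10 min; AlphaScreen read.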
# Sfp inh – Sfp phosphopantetheinyl transferase inhibition; Q9F4F7; Biochemical Sfp PPTase activity, qHTS; Potency, µM, for inactives: largest response in the series, negative = inhibition, hits mostly inhibitors; 310,000 tested, 3.5% active;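 note: the enzyme is Sfp with the accession as filed and its product quenches rhodamine fluorescence; 0% = enzyme reaction without inhibitor and -100% = no enzyme wells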
#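 Sfp 15 nM + cpd, 15 min RT; start w/ rhodamine-CoA 5 uM, BHQ-2-YbbR 12.5 uM (final); 50 mM Hepes pH 7.6, 10 mM MgCl2, 0.01% NP-40, 0.01% BSA; read 525/598 nm at 0 and 30 min.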
# BAZ2B block – inhibitors of human BAZ2B bromodomain | Q9UIF8 | AlphaScreen BAZ2B-H3K14Ac peptide displacement | 360,000 tested, 4.4% active | Potency, µM (highest dose often 114 µM), for inactives: at the highest dose activity change, negative = inhibition, actives largely listed as inhibitors; note: % is set by controls: 0 for no effect and ±100 for the full control effect; nearly all actives have a fitted effect of over 60% in size
#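 AlphaScreen luminescence quantifies BAZ2B engagement of H3K14Ac peptide; the protein and biotinylated peptide are both at 50 nM final, buffer PBS pH 7.4 with 0.01% Tween-20, all steps at room temperature.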
# HP1b binding inh – HP1-beta chromodomain-methylated histone interaction inhibition. P83916. AlphaScreen HP1-beta / biotin-H3K9me3 peptide binding. Potency, µM (titrated, usually from 114 µM), inactives show top-dose activity change, negative = inhibition, usual class: inhibitors. 390,000 tested, 0.56% active. AID 540317; note: nearly all actives have a fitted effect of over 70% in size
# Target sequence (P83916 whole entry, looked up): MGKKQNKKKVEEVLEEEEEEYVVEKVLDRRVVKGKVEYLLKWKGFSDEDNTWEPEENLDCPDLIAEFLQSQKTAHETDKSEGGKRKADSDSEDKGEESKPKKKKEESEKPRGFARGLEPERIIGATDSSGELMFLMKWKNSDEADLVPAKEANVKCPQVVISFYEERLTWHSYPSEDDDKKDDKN
#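 Compound inhibition of the preformed complex between 50 nM HP1-beta and 50 nM biotinylated H3K9me3 peptide was read by AlphaScreen. Buffer was PBS pH 7.4 with 0.01% Tween-20. Incubations ran 30 min at room temperature, with 10 ug/mL donor/acceptor beads.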
# L3MBTL1 block – inhibitors of human L3MBTL1; AlphaScreen L3MBTL1–H3K9me1 peptide binding; Potency, µM (doses to about 57.1 µM), for the others: at the top dose activity, negative = inhibition, hits mostly inhibitors; 230,000 tested, 0.66% active; AID 485360; note: % is set by controls: 0 for no effect and ±100 for the full control effect; nearly all actives have a fitted effect of over 60% in size
#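 AlphaScreen assay: L3MBTL1 (50 nM final) was preincubated 30 min at room temperature with biotinylated H3(1-15)K9me1 peptide (75 nM final), then 30 min with library compounds; streptavidin donor and nickel chelate acceptor beads (10 ug/mL final) added, 30 min dark.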
# JMJD2A Tudor inh – inhibitors of human JMJD2A Tudor domain | AlphaScreen JMJD2A-Tudor / H3K4me3 peptide binding | Potency, µM (highest dose often 114 µM), for the others: at the top dose activity change, negative = inhibition, actives largely listed as inhibitors | 390,000 tested, 4.4% active | AID 504339; note: % is set by controls: 0 for no effect and ±100 for the full control effect; nearly all actives have a fitted effect of over 50% in size
# * = called active by the depositor; ? = inconclusive; nt = no result shown; [ ] = dose if it differs, or a comment. Calls come from the whole dose curve; as a rule, active = well fitted curve in the direction sought with a large enough effect; inconclusive = small, poorly fitted or top-dose-only effect, or another doubt; inactive = no such curve, though single readings can be large; an effect the other way counts as inactive or inconclusive. Potency is the fitted concentration of half-maximal effect.
SMILES,G9a block,Sfp inh,BAZ2B block,HP1b binding inh,L3MBTL1 block,JMJD2A Tudor inh
Cc1cc(N)c2ccccc2n1,?,2%,-7%,9%,-30%,-16%
CC(C)(C)OC(=O)N1CCC(c2c(C(=O)N3CCN(C(=O)c4ccco4)CC3)cnn2-c2ccc(Cl)cc2)CC1,-7%[59 µM],nt,8%[57.1 µM],39%,nt,-3%
OC(CN1CCCC1)Cn1ccc2ccccc21 (stereo unspecified),14µM*,-8%,50µM*,23%,nt,20µM*
Cc1cc(=O)[nH]c2c(N=Nc3ccc(O)cc3)c(N)nn12,?,?,3%,-2%,1%,-28%
CCN1CCN(C(=O)C2CCN(Cc3nc(-c4cccc(Cl)c4)oc3C)CC2)CC1,?,6%,3%,-2%,nt,-20%
CSc1ccccc1OCc1cc(C(=O)N(C)CCn2nc(C)cc2C)no1,0%[0.501 µM],-3%,?,-4%,nt,13µM*
CC(NC(=O)C1=CC=CN2CCS(=O)(=O)N=C12)c1ccc(Cl)c(Cl)c1 (stereo unspecified),nt,nt,nt,29%[57 µM],4%,-9%
CC(=O)Nc1ccc(SCC(=O)Nc2oc(C)c3c(C)n[nH]c(=O)c23)cc1,50µM*,nt,1%,50%,-5%,-7%
CC[C@@H](C)[C@H]1O[C@]2(CC[C@@H]1C)C[C@@H]1C[C@@H](C/C=C(\C)[C@@H](O[C@H]3C[C@H](OC)[C@@H](O[C@H]4C[C@H](OC)[C@@H](O)[C@H](C)O4)[C@H](C)O3)[C@@H](C)/C=C/C=C3\CO[C@@H]4[C@H](O)C(C)=C[C@@H](C(=O)O1)[C@]34O)O2,21%[12.7 µM],nt,nt,nt,nt,nt
Cc1ccc(-n2c(=S)[nH]c3sc4c(c3c2=O)CCC4)cc1,45µM*,-29%,-20%,10%,-5%,-34%
COC(=O)CS(=O)(=O)c1nnc([C@H](Cc2ccccc2)NC(=O)OC(C)(C)C)o1,?,-91%,7%,4%,4%,79µM*
CC(=O)OC[C@@H]1O[C@@H](O/N=C2/C[C@@H](O)[C@@H](O)[C@@H]3[C@@H]4C(=O)N(C5CCCCC5)C(=O)[C@H]4CC[C@H]23)[C@H](OC(C)=O)[C@H](OC(C)=O)[C@@H]1OC(C)=O,nt,-11%,nt,nt,nt,nt
CCCCn1c(-c2csc3c2CCCC3)n[nH]c1=S,?,0%,-31%,-5%,nt,40µM*
COc1ccc(C(CCNCc2ccc(N(C)C)cc2)C(C)C)cc1 (stereo unspecified),32µM*,0%,25µM*,?,?,32µM*
Cc1ccc(C)c(N2CCN(C(=O)Cn3c(=O)c4cccn4c4ccc(F)cc43)CC2)c1,-13%[59 µM],nt,?,29%,nt,-21%
CN(C)c1ccc(C(CNC(=O)c2ccc(C(C)(C)C)cc2)N2CCCC2)cc1 (stereo unspecified),16µM*,nt,28µM*,?,nt,45µM*
CNc1ccc(/C=C/C(=O)c2ccc(C)cc2)cc1[N+](=O)[O-],?,1%,?,?,-25%,?
CN(Cc1ccccc1)C(=S)NC(=O)c1cccs1,40µM*,22%,?,13%,nt,-33%
N#CCC(=O)Nc1ccc(C(=O)OCC(=O)c2ccc3c(c2)OCO3)cc1,-2%,nt,12%,7%,0%,-14%
CCOc1ccccc1NC1=C(OC)C(=O)C(Nc2ccccc2OCC)=C(OC)C1=O,nt,nt,nt,8.9µM*,nt,7.1µM*
CC(C)NC[C@@H](O)COc1ccc(CCOCC2CC2)cc1,4%[21.5 µM],15%,nt,nt,nt,nt
O=C(O)c1ccccc1C(=O)Nc1ccc(S(=O)(=O)Nc2nccs2)cc1,-28%[59 µM],19%,50µM*,17%,10%,-17%
O=C(NC(NC(=S)Nc1c(Cl)cccc1Cl)C(Cl)(Cl)Cl)OCc1ccccc1 (stereo unspecified),3.2µM*,14%,-23%,10%,-13%,-17%
O=C(CN1C(=O)c2ccccc2S1(=O)=O)Nc1ccc([N+](=O)[O-])cc1,nt,nt,nt,6%,-7%,-21%
C=CCn1cnnc1SCC(=O)Nc1cccnc1Cl,?,nt,-4%,nt,-14%,nt
SMILES,G9a block,Sfp inh,BAZ2B block,HP1b binding inh,L3MBTL1 block,JMJD2A Tudor inh
CCCCN1C(=O)C(O)(CC(=O)c2ccc(CC)cc2)c2cc(Br)ccc21 (stereo unspecified),?,nt,-3%,30%,nt,-12%
COc1ccc(CCN2C(=O)CC(NNc3ccc([N+](=O)[O-])cc3)C2=O)cc1OC (stereo unspecified),14µM*,1%,-36%,8%,-8%,-21%
Cc1cccc(NC(=O)C2CC(=O)n3ncnc3N2)c1 (stereo unspecified),0%,5%,4%,7%,nt,-11%
O=C(CCc1nc(-c2ccccc2)no1)NCc1ccccc1CN1CCOCC1,-8%[59 µM],nt,-5%,33%,5%,1%
C/C(=N\NC(=O)Cc1cccn1C)c1ccc2ccccc2c1,71µM*,-1%,?,-2%,nt,?
CCc1ccc(NC(=O)Cn2c(=O)nc(-c3ccccc3F)c3cc(Cl)ccc32)cc1,0%[59 µM],nt,-17%,22%,nt,-19%
CCN(CC)C(=O)Cn1cnc2sc(C(=O)Nc3cc(OC)c(OC)c(OC)c3)c(C)c2c1=O,11%[59 µM],20%,-3%,27%,nt,-9%
O=c1[nH]c2ccc(Cl)cc2c(-c2ccccc2)c1SC(=S)N1CCOCC1,?,11µM*,-34%,-20%,nt,?
CC[n+]1c(/C=C/c2ccc(OC)c(OC)c2)ccc2ccccc21,nt,-12%,?,13%,8%,?
COc1cccc(C2CC(c3ccc(Br)cc3)=NN2C(=O)c2ccncc2)c1OC (stereo unspecified),36%[59 µM],-16%,32µM*,-3%,nt,?
Cc1cc2cc(C(c3nnnn3Cc3ccco3)N3CCCCC3)c(=O)[nH]c2cc1C (stereo unspecified),50µM*,40µM*,-6%,24%,nt,-12%
COC(=O)c1sc(-c2ccc(Cl)cc2)cc1NC(=O)c1ccccc1C(=O)O,nt,11%,?,-7%,nt,-17%
CC(C)/C(=N\NS(=O)(=O)c1ccc(Br)cc1)c1cccs1,?,18%,-23%,-7%,1%,50µM*
CN(C)S(=O)(=O)c1ccc(C(=O)OCC(=O)c2csc(N3CCCCC3)n2)cc1,-13%[59 µM],nt,-1%,39%,?,-35%
Cc1ccc(C)n1-c1ccc(N2CCOCC2)cc1,?,-53%,?,-22%,-9%,?
